ChEMBL document CHEMBL3433997, “St. Jude Leishmania screening dataset” (2016)

Each compound was assayed against Glucose transporter (Leishmania mexicana) (UniProt O61059) (assay: ST_JUDE_LEISH: Cytotoxicity at 2uM final concentration against transgenic Leishmania Mexicana promastigotes LmGT2 that are glucose transport deficient and complemented with the L. Mexicana glucose transporter 2. Activity is measured by DNA content using SYBR green in vitro).
Assay type: functional

Going from O=C1Nc2cccc3c2C1(CCCCN1CCC(c2c(-c4ccc(F)cc4)[nH]c4ccccc24)CC1)CCC3 (centres undefined) to O=C(NCCCCCN1CCC(c2c[nH]c3ccccc23)CC1)Nc1cccc(I)c1, the inhibition falls from 6.27% to 5.88%.

Going from CCN(CC1CCN(CC2(O)CCOCC2)CC1)c1cc(C)nc(Nc2ccc(Cl)cc2)n1 to COc1cc(Nc2nccc(N3CCC(NC(=O)C(C)c4ccc(Cl)cc4)C3)n2)cc(OC)c1OC (centres undefined), the inhibition rises from -0.02% to 1.19%.

First: Cc1ccc(C(=O)NCC2CCN(c3ccc(C(F)(F)F)cc3NC(=O)c3ccco3)CC2)cn1
Second: O=C(Nc1cc(C(F)(F)F)ccc1-n1cncn1)C1(c2ccccc2)CC1
The inhibition of the first is higher: 3.12% for the first, 0.27% for the second.

Going from O=c1cc(NC[C@H]2CCC[C@@H]2NC2CCCc3c2[nH]c2ccccc32)[nH]c2ccccc12 (some centres undefined) to O=C(NC1CCN(c2ccnc3cc(Cl)ccc23)C1)c1ccc(F)cc1 (centres undefined), the inhibition falls from 5.67% to 4.18%.

Compared with CC(C)(C)C(=O)Oc1ccc(CC2NCCc3cc(OC(=O)C(C)(C)C)c(OC(=O)C(C)(C)C)cc32)cc1OC(=O)C(C)(C)C (centres undefined), CCOC(=O)c1ccc2[nH]c(-c3ccc(C(=O)NCc4ccc(C(C)(C)C)cc4)cc3)nc2c1 is lower in inhibition: 7.65% for the first, 1.02% for the second.

Compared with Clc1ccc(CNCCCCCCCNCc2ccc(Cl)c(Cl)c2)cc1Cl, CN(C)CCOc1ccc(-c2cc(-c3ccncc3)c(-c3ccc(Cl)c(O)c3)o2)cc1 is higher in inhibition: -0.86% for the first, 0.33% for the second.

Compared with C[C@@H](Oc1cc(-n2cnc3ccc(OCC4CCN(S(C)(=O)=O)CC4)cc32)sc1C(N)=O)c1ccccc1C(F)(F)F, CCc1cc2c(=O)c(-c3nc(C)cs3)c([C@H](N)Cc3ccc(O)cc3)oc2cc1O is higher in inhibition: 4.63% for the first, 7.8% for the second.
